Assay in all cases: DAPPL (digital affinity profiling via proximity ligation, sequencing); 10 mM Tris-HCl pH 7.5, 50 mM NaCl, 1 mM DTT, 4% glycerol, room temperature, 30 min; GST-TFs on glutathione beads, 16-mer random dsDNA library, 0.1% formaldehyde crosslink after washing; high values mean tight binding
The target in test [1] is T1, GABPA (Homo sapiens, UniProt Q06546 1-454).
T1 sequence: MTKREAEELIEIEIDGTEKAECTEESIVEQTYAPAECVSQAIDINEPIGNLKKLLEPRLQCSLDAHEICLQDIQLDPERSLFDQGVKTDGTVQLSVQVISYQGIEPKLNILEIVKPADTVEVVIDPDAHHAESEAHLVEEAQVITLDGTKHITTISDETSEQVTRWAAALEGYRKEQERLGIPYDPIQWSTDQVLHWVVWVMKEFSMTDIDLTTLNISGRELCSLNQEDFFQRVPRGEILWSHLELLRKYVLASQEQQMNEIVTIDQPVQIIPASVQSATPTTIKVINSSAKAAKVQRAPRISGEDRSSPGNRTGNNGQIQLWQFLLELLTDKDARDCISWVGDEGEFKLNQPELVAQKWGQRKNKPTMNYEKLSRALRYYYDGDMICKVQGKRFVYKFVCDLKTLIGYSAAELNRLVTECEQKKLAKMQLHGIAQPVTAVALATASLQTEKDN
The note with it: protein: recombinant; tags: N-terminal GST; dsDNA, one strand shown. The gist of the method:
(§1)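 A tag-only sample was pooled with DNA-barcoded human transcription factors that had been expressed in yeast as GST fusions and captured on glutathione beads. The pools were incubated for 30 min at room temperature with 200 nmole of a random double-stranded 16-mer DNA library in Tris/NaCl/DTT/glycerol buffer, then washed, crosslinked with 0.1% formaldehyde, proximity-ligated (BsaI/T4 ligase, 1 h, 37 °C), PCR-amplified and sequenced on an Illumina NextSeq500. Binding signal is each hexamer's read frequency for a factor divided by its frequency for the tag-only sample.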

Test [2] deals with HSF1 (Homo sapiens, UniProt Q00613 1-529). Conditions: protein: recombinant; tags: N-terminal GST; chain copies: 3; dsDNA, one strand shown. The essentials: as §1
The target in test [3] is T2, ELK4 (Homo sapiens, UniProt P28324-2 1-405).
T2 sequence: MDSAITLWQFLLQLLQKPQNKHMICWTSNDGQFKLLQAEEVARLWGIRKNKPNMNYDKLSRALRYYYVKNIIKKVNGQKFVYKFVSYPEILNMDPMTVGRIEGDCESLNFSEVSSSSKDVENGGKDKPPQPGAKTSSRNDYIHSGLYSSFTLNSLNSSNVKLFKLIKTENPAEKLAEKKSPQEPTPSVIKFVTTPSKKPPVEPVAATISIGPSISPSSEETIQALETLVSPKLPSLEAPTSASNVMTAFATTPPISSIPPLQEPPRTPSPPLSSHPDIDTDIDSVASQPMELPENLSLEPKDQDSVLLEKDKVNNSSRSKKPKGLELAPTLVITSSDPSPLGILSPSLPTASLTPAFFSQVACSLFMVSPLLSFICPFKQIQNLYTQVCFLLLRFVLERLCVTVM
The note with it: protein: recombinant; tags: N-terminal GST; dsDNA, one strand shown. The gist of the method: as §1

Test [4] has as its target CRX (Homo sapiens, UniProt O43186 1-299). Conditions: protein: recombinant; tags: N-terminal GST; dsDNA, one strand shown. The essentials:
as §1

The text below walks through data of publication PMC7862700, “An all-to-all approach to the identification of sequence-specific readers for epigenetic DNA modifications on cytosine”.

Sequence of CRX (O43186 whole entry): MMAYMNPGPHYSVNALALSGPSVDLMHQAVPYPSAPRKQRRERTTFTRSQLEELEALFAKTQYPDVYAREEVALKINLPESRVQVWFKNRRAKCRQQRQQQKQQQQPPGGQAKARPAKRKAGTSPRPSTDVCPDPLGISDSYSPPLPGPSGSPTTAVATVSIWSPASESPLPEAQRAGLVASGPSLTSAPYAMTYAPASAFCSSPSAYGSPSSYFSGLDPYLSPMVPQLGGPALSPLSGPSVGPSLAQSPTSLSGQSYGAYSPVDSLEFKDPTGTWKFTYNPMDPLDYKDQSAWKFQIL
Sequence of HSF1 (Q00613 whole entry): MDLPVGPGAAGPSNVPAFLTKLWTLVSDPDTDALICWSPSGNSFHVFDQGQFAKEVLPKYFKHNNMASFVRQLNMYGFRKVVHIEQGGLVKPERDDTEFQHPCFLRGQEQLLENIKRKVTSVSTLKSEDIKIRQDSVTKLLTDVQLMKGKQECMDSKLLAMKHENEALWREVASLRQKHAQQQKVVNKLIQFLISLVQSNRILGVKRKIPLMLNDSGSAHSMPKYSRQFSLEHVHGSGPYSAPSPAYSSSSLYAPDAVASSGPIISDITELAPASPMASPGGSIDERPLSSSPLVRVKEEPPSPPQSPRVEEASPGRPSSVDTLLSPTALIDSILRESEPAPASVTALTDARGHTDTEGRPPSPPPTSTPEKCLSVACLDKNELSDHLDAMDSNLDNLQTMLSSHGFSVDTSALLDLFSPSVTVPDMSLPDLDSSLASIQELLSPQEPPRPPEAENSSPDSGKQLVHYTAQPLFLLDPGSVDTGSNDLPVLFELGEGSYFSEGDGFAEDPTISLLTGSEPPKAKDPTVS

With ATCAGA, the binding signal in test [1] was 1.11 fold enrichment (6-mer frequency, TF over GST control); in test [2], 1.09 fold enrichment (6-mer frequency, TF over GST control); in test [3], 1.05 fold enrichment (6-mer frequency, TF over GST control); in test [4], 1.25 fold enrichment (6-mer frequency, TF over GST control).
